Bioassay records: PubChem, National Center for Advancing Translational Sciences (NCATS)
Pf growth 96h – inhibits malaria parasite growth, 96 h; P. falciparum luciferase reporter growth, 96 h; Potency, µM (top dose mostly 28.7 µM), usual class: inhibitors; 320,000 tested, 6.9% active; active means well fitted inhibition curve with a large enough effect; inconclusive means small, poorly fitted or top-dose-only effect, or another doubt; inactive means no such curve, though single readings can be large or run the other way
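P. falciparum expressing integrated firefly luciferase grown in erythrocytes (2% hematocrit, 0.05% parasitemia final) with compounds for 96 hours at 37 C, 5% CO2. Growth inhibition read as loss of luminescence after adding luciferase detection reagent.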
Shiga inhibitor – Shiga toxin inhibition. Vero cells, Shiga toxin protein synthesis inhibition reporter. inhibition, % at 38.7 µM. 290,000 tested, 9.2% active; in the data active means inhibition mostly above about 28%, no sharp cut-off; inactive means mostly below about 43%
NS1 inh – inhibitors of influenza NS1 protein function | Potency, µM (series often up to 46.1 µM) | AID 2326 | 270,000 tested, 0.4% active; further: actives are rising curves; nearly all actives have a fitted effect of over 50% in size
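In this qHTS, NS1 from influenza A is expressed in budding yeast, where it slows growth. Cells are switched from glucose to 2% galactose medium (pH 6.0, -URA), treated with compound, and growth recovery is read at OD600.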
SARS PLP yeast – blocks SARS-CoV papain-like protease in a yeast assay | S. cerevisiae expressing SARS-CoV PLpro, growth rescue | Potency, µM (highest dose often 32.9 µM), usual class: activators | 330,000 tested, 0.19% active; further: nearly all actives have a fitted effect of over 55% in size
CHX counter – affects cycloheximide protein synthesis inhibition readout, counter-screen; AID 2314; 300,000 tested, 12% active; max response, %; cell reporter, cycloheximide protein synthesis inhibition counterscreen; in the data active means max response mostly above about 13%, no sharp cut-off; inactive means mostly below about 14%; further: read at 38.3 µM for the half of the compounds with a filed dose
Pf growth 48h – P. falciparum growth inhibition at 48 hours (one generation). P. falciparum luciferase growth in erythrocytes, 48 h. Potency, µM (top dose mostly 28.7 µM), hits mostly inhibitors. 310,000 tested, 5.9% active. AID 504832; active means well fitted inhibition curve with a large enough effect; inconclusive means small, poorly fitted or top-dose-only effect, or another doubt; inactive means no such curve, though single readings can be large or run the other way
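Read-out is firefly luciferase luminescence from an integrated reporter in P. falciparum, so falling signal marks reduced parasite growth. Infected erythrocytes were at 2% hematocrit and 0.1% parasitemia (final) in Albumax-supplemented RPMI 1640.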
Hits are given with their value; . = inactive; ? = inconclusive; / = no result given; ! = not active in a repeat. Only some compounds are listed: those with a hit (about 21% of all), similar ones and a draw of the others. Unless noted, the call rests on the fitted dose curve.

SMILES	Pf growth 96h	Shiga inhibitor	NS1 inh	SARS PLP yeast	CHX counter	Pf growth 48h
COc1cc(CN(C)c2ccc(S(=O)(=O)N3CCCC3)cn2)ccc1OC(F)F	?	/	/	.	/	15µM
CC(C)CCN(C(=O)c1cc(=O)[nH]c2ccccc12)c1c(N)n(Cc2ccccc2)c(=O)[nH]c1=O	.	/	/	.	/	?
Cc1ccc(NC(=O)CC(C)c2ccccc2)cc1S(=O)(=O)N1CCOCC1 (configuration not stated)	/	/	/	.	/	/
COc1cc(NC(=O)c2cccc(C)c2)c(Cl)cc1[N+](=O)[O-]	.	.	.	.	.	.
Cc1ccc(/C=N/Nc2ccc(F)cc2)s1	?	68	.	.	23	?
COCCNC(=O)C(Cc1c[nH]c2ccccc12)NC(=O)OCc1ccccc1 (configuration not stated)	.	.	.	.	.	.
CCc1ccc2[nH]c(=O)c(CN(Cc3ccccc3OC)Cc3nnnn3Cc3ccco3)cc2c1	?	.	?	.	.	4.7µM
COC(=O)c1c(C)[nH]c(C)c1-c1ccccc1Cl	.	.	.	.	.	.
O=C(CSCc1ccccc1F)NCc1ccc(F)cc1	?	.	/	.	43	.
CCOc1ccc(C(=O)Nc2ccc3c(c2)OCCO3)cc1[N+](=O)[O-]	?	.	/	.	.	.
Cc1[nH]c2ccccc2c1/C=N/NC(=O)c1cc(-c2ccncc2)nc2ccccc12	6.6µM	.	.	.	.	?
CC(=O)c1cccc(NC(=O)c2cnccn2)c1	?	.	.	.	.	.
CCOCCc1c(O)nc(SCC(=O)N2CCOCC2)[nH]c1=O	.	.	.	.	.	.
COc1cc(/C=C(/C#N)C(=O)NC(C)c2ccccc2)cc(OC)c1O (configuration not stated)	.	.	.	.	.	.
COc1ccccc1N1CCN(C(=O)c2oc3ccccc3c2C)CC1	?	.	.	.	.	?
Cc1ccc(N2N=C(c3ccc(F)cc3)CC2c2ccco2)cc1 (configuration not stated)	.	46	.	.	30	.
O=C1OCc2ccc(NC(=O)C3CC3)cc21	.	.	.	.	.	.
Nc1nc(N)c2c(ccc3nccc32)[nH]1	3.7µM	.	.	.	.	1.7µM
CCOC(=O)NC(NC(=S)Nc1ccc(OC)cc1)C(Cl)(Cl)Cl (configuration not stated)	?	.	.	.	.	.
CCOC(=O)N1CCN(C(=O)/C(=C/c2cccc3ccccc23)NC(=O)c2ccc(OC)cc2)CC1	9.28µM	.	.	.	16.9	13.1µM
Cc1ccc(S(=O)(=O)NCc2nc3nc(C)cc(C)n3n2)c(C)c1	?	.	.	.	.	.
CC(C)=N/N=c1\scc(C)n1Cc1ccco1	.	.	/	.	.	.
COc1ccc(NC(=O)C/C(C)=N/NC(=O)c2ccco2)c([N+](=O)[O-])c1	?	92.5	.	.	19.1	.
CC[C@@]1([C@@H]2O[C@@H]([C@H]3O[C@@](O)(CO)[C@H](C)C[C@@H]3C)C[C@@H]2C)CC[C@@H]([C@]2(C)CCC3(C[C@H](O)[C@@H](C)[C@@H]([C@@H](C)[C@@H](OC)[C@H](C)C(=O)O)O3)O2)O1 (some centres not stated)	/	.	/	/	.	/
OC1OC[C@@H](O)[C@H](O)[C@H]1O (some centres not stated)	.	.	/	/	.	.
SMILES	Pf growth 96h	Shiga inhibitor	NS1 inh	SARS PLP yeast	CHX counter	Pf growth 48h
O=c1[nH]c2c(c(=O)[nH]1)CCC2	.	.	/	.	.	.
COc1ccc2cc(CO)n(C)c2c1	?	/	/	.	/	12µM
CN(C(=O)c1ccccc1Cl)c1ccccc1C(=O)NCCc1ccccc1	.	.	.	.	.	.
O=C(CN1C2CCCC1CC(NC(=O)c1ccccc1)C2)Nc1ccccc1 (configuration not stated)	8.3µM	.	.	.	.	?
COC(=O)C1(C)NC(c2ccc(O)cc2)C2C(=O)N(c3ccc(C)cc3)C(=O)C21 (configuration not stated)	4.7µM	.	.	.	.	.
CCN(Cc1cc2cc(OC)ccc2[nH]c1=O)C(=O)c1ccncc1	9.3µM	.	.	.	.	.
O=C(Cc1ccc([N+](=O)[O-])cc1)Nc1cc(C(F)(F)F)cc(C(F)(F)F)c1	14.7µM	.	.	.	.	.
CCN1CCN(C(=O)C2CCCN(c3ncnc4c3nc3n4CCCCC3)C2)CC1 (configuration not stated)	10.4µM	.	.	.	.	?
Brc1ccc(OCCCN2CCOCC2)cc1	.	.	.	.	13.7	/
CC(=O)Nc1cccc(NC(=O)Nc2ccc(C)c(Cl)c2)c1	.	47.6	.	.	29.8	.
O=C1CC(c2cccc(Cl)c2)CC(O)=C1C=Nc1cccc(Cl)c1 (configuration not stated)	.	.	.	.	.	.
CCc1nnc(NC(=O)C2Cc3ccccc3CN2S(=O)(=O)CC)s1 (configuration not stated)	.	.	/	.	.	.
CCCCC/C=C\C/C=C\C/C=C\C/C=C\CCCC(=O)C(F)(F)F	/	.	/	/	.	/
Cc1cc(C)n(C(=O)c2ccc(NC(=O)C3COc4ccccc4O3)cc2)n1 (configuration not stated)	8.3µM	.	.	/	.	.
N/C(=N\OC(=O)c1ccc(Cl)cc1Cl)c1ccncc1	.	82	.	.	30	.
COc1cc(/C=N/N(c2ccccc2)c2ccccc2)ccc1O	?	.	.	.	.	.
OC(CCc1cccc(Cl)c1)c1cccs1 (configuration not stated)	.	44	.	.	35	/
Cc1ccc(C(=O)NCC(=O)N2CCCCCC2)cc1	.	45.9	.	.	50.5	.
COc1cccc(CNC(=O)Cn2cccc2C(=O)c2ccccc2C)c1	?	.	.	.	21	.
CC(C)(C)NC(=O)COc1ccc2oc3c(c2c1)CCCC3	?	.	.	.	18	?
CN(Cc1ccc(Cl)cc1)C(=O)c1ccc(S(=O)(=O)NCc2ccco2)cc1	?	/	/	.	/	?
CCC(=O)Nc1nnc(CSCc2ccc(F)cc2)s1	0.93µM	.	.	.	.	/
N#Cc1c(C#N)c(-c2ccccc2)n(-c2ccc(C(=O)O)cc2)c1N	?	.	.	.	.	.
CCOc1cc(C(=O)Nc2ccncc2)cc(OCC)c1OCC	?	.	.	.	.	5.2µM
O=C(CSc1nccc(=O)[nH]1)NC1CCCCCC1	/	/	/	.	/	/
Cc1cc(C(=O)CN2C(=O)C3CC=CCC3C2=O)c(C)n1-c1ccccc1 (configuration not stated)	.	111.4	.	.	57.8	.
CCn1c(C)[n+](Cc2ccccc2)c2ccc(Cl)cc21	.	.	/	.	.	7.38µM
O=C(CCc1ccccc1)N1CCN(Cc2ccc(F)cc2Cl)CC1	.	.	.	.	.	?
CCCCSc1nnc(CNC(=O)C23CC4CC(CC(C4)C2)C3)n1Cc1ccccc1	?	.	.	.	.	13µM
Cc1cnc(C(=O)NCCc2ccc(S(=O)(=O)NC(=O)NC3CCCCC3)cc2)cn1	6.7µM!	.	.	.	.	.
